The text below walks through data of publication PMC5540273 (PLoS ONE, 2017).

Some test systems named below: LTK; LYN; MAK; MAP3K15; MAP3K1; MAP3K2; MAP3K3; MAP3K4; MAP4K2.
Settings in all cases: concentration: 1 μM, replicates: in singlicate; n = 1
A further test relates to T1, LZK.
T1 construct: gene MAP3K13
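Further: KINOMEscan kinase panel screen.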

With `CN(C(=O)c1ccc(-c2cc(-c3c[nH]nc3-c3ccccn3)ccn2)cc1)C1CCOCC1` [GW810083], the “%Inh” value in the test on LTK is listed as 0%; with LYN, 0%; with LZK, 0%; in the test with MAK, 6%; with MAP3K15, 0%; with MAP3K1, 0%. Moreover, the “%Inh” value in the test on MAP3K2, with MAP3K3, in the test with MAP3K4 and in the test with MAP4K2 was 0% throughout.
Consider `Nc1nccc(-c2c(-c3ccc(F)cc3)ncn2C2CCN(CC(F)(F)F)CC2)n1` [SB-236560], for which the “%Inh” value is reported as 100% in the test with LTK; 13% in the test on LYN; 7% with LZK; 29% in the test with MAK; 0% in the test on MAP3K15; 0% in the test on MAP3K1. Moreover, the “%Inh” value in the test on MAP3K2, with MAP3K3, in the test on MAP3K4 and in the test with MAP4K2 was 0% each time.
With `O=c1cc(N2CCOCC2)nc2n(Cc3cccc4ccccc34)ccn12` [GSK2333389], the “%Inh” value worked out at 0% in the test with LTK; 0% in the test with LYN; 0% with LZK; 0% with MAK; 0% in the test on MAP3K15; 8% with MAP3K1. Also, the “%Inh” value in the test on MAP3K2, in the test with MAP3K3, in the test on MAP3K4 and with MAP4K2 was 0% each time.
In the case of `COc1ccc(COc2cc(-n3cnc4ccccc43)sc2C(N)=O)cc1` [GSK1024304], the “%Inh” value turned out to be 6% in the test with LTK; 0% in the test with LYN; 0% in the test on LZK; 0% with MAK; 0% in the test on MAP3K15; 0% in the test with MAP3K1. In addition, the “%Inh” value in the test on MAP3K2 worked out at 0%; in the test with MAP3K3, 0%; with MAP3K4, 20%; with MAP4K2 it was 0%.
Turning to `O=c1cc(N2CCOCC2)nc2n(Cc3cccc(F)c3)ccn12` [GSK2297430], the “%Inh” value with LTK worked out at 68%; with LYN, 0%; with LZK it was 0%; with MAK it was 21%; in the test with MAP3K15, 0%; with MAP3K1, 17%. The “%Inh” value in the test with MAP3K2 stood at 0%; in the test with MAP3K3 it was 0%; with MAP3K4, 10%; with MAP4K2 it was 0%.
